The nature of this experiment: qHTS Assay for Rab9 Promoter Activators: Initial hit validation from the primary screen. The gist of the method:
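Huh7 cells stably carrying a Rab9 promoter–luciferase construct, plated in reduced-serum medium with 10% FBS, rested 2 h, then exposed to compounds in DMSO for 24 h at 37C. Luminescence read 10 min after adding Amplite luciferase reagent.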

Inconclusive results are not listed. Entries that show only a call come without a potency. Calls of active or inactive are those of the source. Calls come from the whole dose curve; as a rule, active = well fitted activation curve with a large enough effect; inconclusive = small, poorly fitted or top-dose-only effect; inactive = no such curve, though single readings can be large or run the other way.
Potency is the fitted concentration of half-maximal effect.

For `CC(Sc1ncnc2c1cnn2-c1ccccc1)C(=O)Nc1ccc(N2CCOCC2)cc1` (configuration not stated), the Potency result is “inactive”.

Consider `COc1ccccc1N(C(=O)c1snc(C(N)=O)c1N)C(C(=O)NC1CCCCC1)c1cccc(OC)c1OC` (configuration not stated), for which the Potency entry was “inactive”. Under `Cn1c(SCc2ccccc2)nnc1-c1cnccn1` stands 14.1 µM (active). Consider `N#CC/C(N)=N/NC(=O)CCCNc1ncc(C(F)(F)F)cc1Cl`, for which the Potency is 19.9 µM (active). Under `COc1ccc(NC(=O)Nc2ccc(Cc3ccncc3)cc2)cc1OC` stands “inactive”; under `CCCNC(=O)C1CCN(S(=O)(=O)c2ccc3[nH]c(=O)ccc3c2)CC1`, “inactive”. Under `Cc1nc(SCC(=O)NC(=O)NC(C)(C)C)nc(C)c1C` stands “inactive”.

For `O=C(CCCN1C(=O)C(c2ccccc2)Oc2cccnc21)Nc1ccccc1Cl` (configuration not stated), the Potency result was “inactive”. As to `O=C(NNC(=O)C1COc2ccccc2O1)c1ccccc1O` (configuration not stated), the Potency entry was “inactive”. Under `COc1ccc(NC(=O)CN(C)C(=O)c2ccc(=O)[nH]c2)cc1` stands “inactive”.

As for `OCCC1CN(Cc2nc3ccccc3s2)CCN1C1CCCC1` (configuration not stated), the Potency result was “inactive”. For `COCCn1c(SCc2ccc(C(=O)OC)o2)nc2cc(Cl)ccc2c1=O`, the Potency entry was “inactive”. Under `Cc1cccc(C)c1NC(=O)Nc1cccs1` stands “inactive”; under `CN(C)C(CNC(=O)CNC(=O)c1ccc2ccccc2c1)c1ccccc1` (configuration not stated), “inactive”; under `Cc1cc(C)cc(N(CC(=O)NC2CCCC2)C(=O)CNC(=O)c2ccco2)c1`, “inactive”. Consider `O=C(CCN1C(=O)c2ccccc2C1=O)Nc1ccc(-c2nc3ccccc3s2)cc1`, for which the Potency was 0.281 µM (active). Consider `CCc1cc2c(N=Nc3c(O)[nH]c4ccccc34)ncnc2s1`, for which the Potency entry is “inactive”.

As to `COc1ccc(/C=C\C(=O)c2c(O)ccc3c(C)cc(=O)oc23)cc1OC`, the Potency entry is “inactive”. To `CC(C)C(NC(=O)c1ccc([N+](=O)[O-])cc1Cl)C(=O)N1CCCC1` (configuration not stated) belongs “inactive”; to `O=C(CCc1cccc(Cl)c1)NC1CCCN(Cc2ccccc2F)C1` (configuration not stated), “inactive”. As for `CCC(C)(C)NC(=O)C(c1ccc(OC)cc1)N(Cc1cccs1)C(=O)CCC(=O)Nc1cc(C)on1` (configuration not stated), the Potency entry was “inactive”. Take `O=[N+]([O-])c1cnccc1Nc1ccc(F)cc1`: the Potency entry is “inactive”.

Regarding `O=C(NC(=S)Nc1ccc(CN2CCCCC2)cc1)c1cc2ccccc2o1`, the Potency entry was “inactive”.

Take `Cc1ccc(S(=O)(=O)/N=C2\C=C(Nc3cccc(C(=O)O)c3)C(=O)c3ccccc32)cc1`: the Potency result is “inactive”.

On to `O=C(CCS(=O)(=O)c1ccccc1)Nc1ccc(-c2nc3ccccc3s2)cc1`, for which the Potency was 0.223 µM (active).

Take `O=C(NCCSCc1c(F)cccc1Cl)c1ccc(CN2CCOCC2)cc1`: the Potency entry is “inactive”. As for `COc1ccc(NC(=O)CSc2ccc([N+](=O)[O-])cc2)cc1S(=O)(=O)N1CCOCC1`, the Potency result was “inactive”.

Consider `CCCOP(=O)(c1ccc(N(C)C)cc1)C(O)c1cccnc1` (configuration not stated), for which the Potency result is “inactive”.

With `CNC(=O)Cn1nc(C)c2ccccc2c1=O`, the Potency entry was “inactive”. Under `CC(=O)Nc1nnc(SCC(=O)NCCOc2ccccc2)s1` stands “inactive”; under `COc1ccc(NC(=O)CCCN2C(=O)C(c3ccccc3)Oc3cccnc32)cc1OC` (configuration not stated), “inactive”; under `COC(=O)c1cn(NC(=O)C2CCCCC2)c(=O)c2ccccc12`, “inactive”.

Values taken from PubChem BioAssay AID493200 (National Center for Advancing Translational Sciences (NCATS), 2011).
